A selection: hits, their analogues and other compounds. The true share with any hit is near 19%.
IL1B secr inh: inhibitors of inflammasome signaling (IL-1 beta secretion); THP-1 LPS/ATP IL-1B secretion, AlphaLISA, 16 h; hits give low values; 360,000 compounds, 4.7% hits; activity change, % at 57.5 µM; in the data active means activity change below about -50%; inconclusive means mostly about -30% to -49%
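THP-1 cells pretreated 1 hr with compounds (up to 57.5 uM final), then stimulated with LPS (250 ng/mL final) plus ATP (1.25 mM final); secreted IL-1B measured by AlphaLISA after 16 hr, decreased signal indicating inhibition.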
DT40 TDP1 no CPT: qHTS for Inhibitors of human tyrosyl-DNA phosphodiesterase 1 (TDP1): qHTS in cells in absence of CPT; 420,000 compounds, 15% hits; Potency, µM (titrated, usually from 46.2 µM), most hits filed as inhibitors; DT40 Tdp1-/- hTDP1 cells, no CPT, ATP luminescence, 48 h; further: nearly all actives have a fitted effect of over 55% in size
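Chicken DT40 Tdp1-/- cells stably complemented with human TDP1 were seeded at 400 cells/well with DMSO in place of 20 nM camptothecin. After compound pinning, cells grew at least 48 hr at 37 °C; viability read by CellTiter-Glo luminescence.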
DT40 TDP1 CPT: DT40-hTDP1 cell growth loss with CPT; chicken DT40 Tdp1-/-;hTDP1 cells + 20 nM CPT, ATP luminescence, 48 h; Potency, µM (top dose mostly 46.2 µM), actives largely listed as inhibitors; 420,000 compounds, 12% hits; AID 686979; further: nearly all actives have a fitted effect of over 55% in size
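Chicken DT40 Tdp1-/- cells complemented with human TDP1, 400 cells/well, exposed to compounds plus 20 nM camptothecin for at least 48 h at 37 C; viability read as ATP content by CellTiter-Glo luminescence.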
HT1080 IDH1KD tx: kills HT-1080 cells with IDH1 knockdown | HT-1080 IDH1 knockdown viability, ATP luminescence, 48 h | Potency, µM (titrated, usually from 46.1 µM), actives largely listed as cytotoxic | 360,000 compounds, 2% hits | AID 686971
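CellTiter-Glo luminescence after 48 h compound exposure at 37 degrees C of IDH1-knockdown HT-1080 cells in 5% FBS RPMI. %Activity scaled between DMSO wells and cell-free media wells, with curves fitted and assigned curve classes.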
HT1080NT lethal: kills 2HG-producing HT-1080-NT fibrosarcoma cells. Potency, µM (top dose mostly 46.1 µM), actives largely listed as cytotoxic. HT-1080-NT fibrosarcoma viability, CellTiter-Glo ATP luminescence, 48 h. 360,000 compounds, 1.6% hits. AID 686970;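 further: NT is the 2HG producing partner of a matched IDH1 knockdown line; nearly all actives have a fitted effect of over 55% in size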
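HT-1080-NT fibrosarcoma cells (2HG-overproducing), 750 cells/well in RPMI with 5% FBS, dosed after 2 h and incubated 48 h at 37C. CellTiter-Glo luminescence normalized to DMSO and no-cell wells; concentration-response curves fitted and classed.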
uPA generation: inhibitors of cell surface uPA generation. Potency, µM (doses to about 38.3 µM), hits mostly inhibitors. cell surface uPA generation assay, qHTS. 330,000 compounds, 0.31% hits; active means well fitted inhibition curve with a large enough effect; inconclusive means small, poorly fitted or top-dose-only effect; inactive means no such curve, though single readings can be large or run the other way; tested in mouse RAW 264.7 cells; further: nearly all actives have a fitted effect of over 55% in size
Of the large screens only hits and unclear results are named; the others gave an inactive call. Unless noted, the call rests on the fitted dose curve; in most records, active means well fitted curve in the direction sought with a large enough effect; inconclusive means small, poorly fitted or top-dose-only effect, or another doubt; inactive means no such curve, though single readings can be large; an effect the other way counts as inactive or inconclusive.

O=C(NC1CC1)c1[nH]c(C(F)(F)F)nc1-c1ccccc1	none (no result: uPA generation)
CCOC(=O)CNC(=O)N1CCc2cc(S(=O)(=O)N3CCC(C)CC3)ccc21	DT40 TDP1 CPT inconclusive (no result: IL1B secr inh, HT1080 IDH1KD tx, HT1080NT lethal, uPA generation)
CCOc1cccc(CC(=O)N2CCc3c([nH]c4ccccc34)C2c2ccc(C)cc2)c1OCC (stereo not drawn)	DT40 TDP1 no CPT 18µM, DT40 TDP1 CPT inconclusive (no result: IL1B secr inh, HT1080 IDH1KD tx, HT1080NT lethal, uPA generation)
Cc1cc(C)cc(NC(=O)C2CC(=O)N(c3ccccc3)C2)c1 (stereo not drawn)	DT40 TDP1 no CPT inconclusive (no result: IL1B secr inh, HT1080 IDH1KD tx, HT1080NT lethal, uPA generation)
C=N[C@@H](C(=O)N[C@@H]1C(=O)N2[C@@H]1SC(C)(C)[C@@H]2C(=O)O)c1ccccc1	none (no result: IL1B secr inh, HT1080 IDH1KD tx, HT1080NT lethal, uPA generation)
COCCn1c(=O)c(-c2ccc(OC)cc2)nc2cnc(Nc3ccccc3)nc21	none (no result: IL1B secr inh, HT1080 IDH1KD tx, HT1080NT lethal, uPA generation)
O=C(Cn1cnc2ccccc21)Nc1ccc(SC(F)F)cc1	IL1B secr inh -61, DT40 TDP1 no CPT 2.3µM, DT40 TDP1 CPT 21µM, HT1080 IDH1KD tx inconclusive
CC1CC1C(=O)OCC(=O)Nc1ccc(S(=O)(=O)N2CCOCC2)cc1 (stereo not drawn)	none
CCc1cccc(C)c1Nc1c(-c2ccccc2)nc2sccn12	DT40 TDP1 no CPT 18µM, DT40 TDP1 CPT inconclusive (no result: IL1B secr inh, HT1080 IDH1KD tx, HT1080NT lethal, uPA generation)
C=CC[C@@H](CC(=O)OC(C)(C)C)C(=O)OC[C@H]1CCCN1C(=O)[C@@H](CC=C)CC(=O)N(CCO)Cc1ccccc1	IL1B secr inh -62, DT40 TDP1 no CPT inconclusive, DT40 TDP1 CPT inconclusive
CCN(C(=O)Cn1nnc2sc3c(c2c1=O)CCC(C(C)(C)C)C3)c1cccc(C)c1 (stereo not drawn)	DT40 TDP1 no CPT 21µM, DT40 TDP1 CPT 16µM (no result: IL1B secr inh, HT1080 IDH1KD tx, HT1080NT lethal, uPA generation)
Cn1cc(C(=O)NCc2ccccc2)c(=O)c2cc(S(=O)(=O)N3CCOCC3)ccc21	none (no result: IL1B secr inh, HT1080 IDH1KD tx, HT1080NT lethal, uPA generation)
CC(=O)c1cccc(NC(=O)Cn2cc(C(=O)c3cccc(Cl)c3)c(=O)c3ccc(C)nc32)c1	none (no result: IL1B secr inh, HT1080 IDH1KD tx, HT1080NT lethal, uPA generation)
Cc1coc2c(C)c3oc(=O)c(CCC(=O)NCCc4ccc(Cl)cc4)c(C)c3cc12	DT40 TDP1 no CPT 12µM, DT40 TDP1 CPT inconclusive (no result: IL1B secr inh, HT1080 IDH1KD tx, HT1080NT lethal, uPA generation)
CC(C)c1cc(C(=O)N2CCCC(C(=O)c3ccc4ccccc4c3)C2)on1 (stereo not drawn)	IL1B secr inh -89, DT40 TDP1 no CPT 26µM, DT40 TDP1 CPT inconclusive
CCOC(=O)C1=C(N)Oc2c(c(=O)[nH]c3ccccc23)C1c1ccccc1 (stereo not drawn)	DT40 TDP1 no CPT 13µM, DT40 TDP1 CPT 23µM, HT1080NT lethal inconclusive (no result: uPA generation)
O=C(Nc1ccc2nc(-c3ccco3)c(-c3ccco3)nc2c1)N1CCN(c2ccccn2)CC1	IL1B secr inh -57, DT40 TDP1 no CPT 12µM, DT40 TDP1 CPT 13µM
Cc1ccc2nc(Nc3ccccc3)c(/C=N/O)c(=O)n2c1	IL1B secr inh inconclusive, DT40 TDP1 no CPT 6.5µM, DT40 TDP1 CPT 2.6µM
CC1CCN(S(=O)(=O)c2ccc3c(c2)c(=O)c(C(=O)NCc2ccco2)cn3C)CC1	DT40 TDP1 no CPT 21µM, DT40 TDP1 CPT 21µM
Cc1ccc(NC(=O)NNC(=O)C2CCN(Cc3ccc(F)cc3Cl)CC2)cc1	DT40 TDP1 no CPT inconclusive
CCOC(=O)c1c(NC(=O)/C=C/c2ccccc2)sc2c1CCCC2	none (no result: IL1B secr inh, HT1080 IDH1KD tx, HT1080NT lethal, uPA generation)
O=c1[nH]c2ccc(NCc3ccccc3OCc3ccc(Cl)cc3)cc2[nH]1	DT40 TDP1 no CPT inconclusive, DT40 TDP1 CPT 23µM, HT1080 IDH1KD tx inconclusive, HT1080NT lethal 16µM
CC(C)Cn1c(CN2C(=O)c3ccccc3C2=O)nc2ccccc2c1=O	none
CCCCN(C(=O)C1=NN(c2ccccc2)C(=O)CC1)c1c(N)n(CC(C)C)c(=O)[nH]c1=O	none
Cc1ccc(S(=O)(=O)N2[C@H](CC(=O)c3ccc(F)cc3)OC[C@@H]2C)cc1	DT40 TDP1 no CPT inconclusive, DT40 TDP1 CPT inconclusive (no result: uPA generation)
O=C(Nc1cccc(C(F)(F)F)c1)c1cc2nc(-c3ccccc3)cc(C(F)(F)F)n2n1	none (no result: IL1B secr inh, HT1080 IDH1KD tx, HT1080NT lethal, uPA generation)
C[C@H]1CN=C(N(C)C)N1CCCCc1ccccc1	DT40 TDP1 no CPT 15µM, DT40 TDP1 CPT inconclusive
O=C(COc1ccc2c(c1)CCC2)Nc1ccccn1	none

From PubChem BioAssay
